# TGFb inhibitor: qHTS for Inhibitors of TGF-b; Potency, µM (top dose mostly 46.1 µM), without a hit: at the highest dose activity, negative = inhibition, most hits filed as inhibitors; AID 588855, 2011; HepG2 CAGA-GFP TGF-b/SMAD3 reporter, GFP fluorescence, 18 h; TGF-beta stimulated, 500 pg/mL final; actives 1.2% (n = 410,000); note: potency is the fitted concentration of half-maximal effect; % is set by controls: 0 for no effect and ±100 for the full control effect; nearly all actives have a fitted effect of over 65% in size
#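 HEPG2 CAGA-GFP, 1000 cells/well; 2 h settle, 37 C; cpd via pin tool; TGF-b 500 pg/mL final; 18 h, 37 C; GFP imaging ex488/em500-530; %Activity normalised to -TGF-b and +DMSO controls; CRC fit, curve class.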
# S2 tox: Viability Counterscreen for Primary qHTS for Inhibitors of ATXN expression. actives 0.49% (n = 400,000). S2 cells (HEK-293 line with an ATXN2-luciferase reporter) viability, CellTiter-Fluor protease fluorescence, 24 h. Potency, µM (doses to about 56.7 µM), hits mostly cytotoxic. AID 651635, 2014; note: potency is the fitted concentration of half-maximal effect; nearly all actives have a fitted effect of over 40% in size
# Giardia killer: Small Molecules that selectively kill Giardia lamblia: qHTS; Giardia lamblia trophozoite viability; actives 0.15% (n = 340,000); activity change, % at 7.66 µM, hits read low; in the data active = activity change below about -80%; inconclusive = between about -30% and that limit;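 note: parasites exposed to compound for two days anaerobically before the ATP read; % is set by controls: 0 for no effect and ±100 for the full control effect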
#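 Trophozoites 100 cells/well + cpd; 48 hrs, 37 deg C, anaerobic. ATPLite 1-Step added, 15-30 min RT, luminescence read (ATP-based viability).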
# HepG2 tox: qHTS for Inhibitors of TGF-b: Cytotox Counterscreen; HepG2 CAGA-GFP viability, ATP luminescence, 18 h; Potency, µM (top dose mostly 46.1 µM), for inactives: at the highest dose activity change, negative = cytotoxicity, actives largely listed as cytotoxic; actives 0.76% (n = 410,000); AID 588856, 2011; note: potency is the fitted concentration of half-maximal effect
#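 HepG2 CAGA-GFP cells (1000/well, DMEM with 1% FBS) received compound, then TGF-beta at 500 pg/mL final, and were incubated 18 hours at 37 degrees C. Viability was read by CellTiter-Glo luminescence. Media-only wells were set as complete cell-killing and DMSO as no toxicity.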
# ATXN2 expr inh: Primary qHTS for Inhibitors of ATXN expression; HEK-293 ATXN2-luciferase reporter, luminescence, 24 h; AID 1745845, 2022; actives 0.72% (n = 360,000); Potency, µM (highest dose often 57 µM), for the others: at the top dose activity change, negative = inhibition, actives largely listed as inhibitors; note: potency is the fitted concentration of half-maximal effect; % is set by controls: 0 for no effect and ±100 for the full control effect; nearly all actives have a fitted effect of over 55% in size
#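 ATXN2-luciferase reporter cells (luciferase flanked by upstream and downstream ATXN2 gene portions) were treated 24 h at 37 °C with compounds at up to 57 uM. SteadyGlo luminescence gave expression; GF-AFC fluorescence gave viability.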
# uPA surface inh: qHTS for Inhibitors of Cell Surface uPA Generation. actives 0.31% (n = 330,000). Potency, µM (doses to about 38.3 µM), inactives show at the top dose activity change, negative = inhibition, actives largely listed as inhibitors. cell surface uPA generation assay, qHTS; active = well fitted inhibition curve with a large enough effect; inconclusive = small, poorly fitted or top-dose-only effect; inactive = no such curve, though single readings can be large or run the other way; tested in mouse RAW 264.7 cells; note: potency is the fitted concentration of half-maximal effect; % is set by controls: 0 for no effect and ±100 for the full control effect; nearly all actives have a fitted effect of over 55% in size
# An asterisk follows results filed as active; i = inactive; ? = inconclusive; / = no result shown; ! = not confirmed by another sample. Compounds with a hit are over-represented: about 2.6% of the library has one in this group of screens. Unless noted, calls come from the whole dose curve; as a rule, active = well fitted curve in the direction sought with a large enough effect; inconclusive = small, poorly fitted or top-dose-only effect, or another doubt; inactive = no such curve, though single readings can be large; an effect the other way counts as inactive or inconclusive.
SMILES,TGFb inhibitor,S2 tox,Giardia killer,HepG2 tox,ATXN2 expr inh,uPA surface inh
O=C(Nc1ccc(C(F)(F)F)cc1)c1cc(S(=O)(=O)NC2CCCCCC2)ccc1F,?,/,/,11µM*,32µM*,/
CC1CCN(C(=O)C(C)Sc2nc(-c3ccccc3)cc(C(F)(F)F)n2)CC1 (stereo not drawn),16µM*!,i,-5,4%,-23%,-1%
COc1ccc(N2C(=O)[C@@H]3C[C@H]2CN3Cc2cccn2-c2ccc(Cl)cn2)c(C)c1,/,i,/,/,/,/
COc1ccc(C(CCNCc2ccc(OC(C)C)cc2)c2ccccc2OC)cc1 (stereo not drawn),14µM*,14µM*,-1,11µM*,/,0%
CC1=CC(O)=NS(=O)(=O)O1,25%,/,/,15%,/,/
CCCCCCCCCCCCCCCC[n+]1cccc2ccccc21,6.3µM*,18µM*,6,11µM*,?,-9%
O=C(Nc1cccc2ccccc12)c1cnn2c1NC(=C1CC1)C=C2C(F)F,1%,/,/,4%,/,/
Oc1c(I)cc(Cl)c2cccnc12,16µM*,?,1,-17%,32µM*!,-22%
CCCCN(C)CCNC(=O)c1ccc(Cn2c(=S)[nH]c3ccc(Br)cc3c2=O)cc1,11µM*,i,-1,-39%,/,-7%
O=C1C(Cl)=C(NCCN2CCCCC2)C(=O)c2ccccc21,1.6µM*,20µM*,4,-92%,14µM*,?
Cc1nn(C(=O)c2ccccc2)c(C)c1Sc1ccc(Cl)cc1,?,28µM*,/,-50%,25µM*,/
COc1ccccc1NC(=S)N(Cc1ccco1)Cc1cc2cccc(C)c2[nH]c1=O,21%,i,-15,-14%,-18%,-2%
Cn1cccc1/C=C1\SC(=Nc2ccccc2)NC1=O,?,?,-2,-2%,/,1.4µM*
CC(C)(C)OC(=O)N1CC23CC(c4ccc(F)cc4)C(CC2S1(=O)=O)O3 (stereo not drawn),-5%,/,14,0%,/,/
CN(C)CCN(CC1CCCN(Cc2ccccc2F)C1)C(=O)c1ccc(F)cc1 (stereo not drawn),-2%,i,5,-15%,-16%,-2%
NC(=O)c1cc[n+](CC2=C(C(=O)[O-])N3C(=O)[C@@H](NC(=O)Cc4cccs4)[C@H]3SC2)cc1,/,i,/,/,2%,/
C/C(CC(C)(C)C1CCCCC1)=N\NC(N)=S,6.3µM*,32µM*,4,11µM*,32µM*,-22%
CCOC(=O)c1ccc(NC2=CC(=O)C(=O)c3ccccc32)cc1,?,?,-12,-22%,-23%,-19%
CCOC(=O)c1c(N)sc(C(=O)Nc2ccccc2)c1C,-1%,/,?,-54%,/,7.9µM*
COc1ccc(CN(CCN(C)C)c2ncccn2)cc1,/,i,/,/,7%,/
O=C(O)c1[nH]c2ccc([N+](=O)[O-])cc2c1-c1ccccc1,2%,i,22,-3%,-6%,-1%
CCCCCCCCCCCCCCCCCC(=O)OCCO,/,i,/,/,/,/
COc1cc(C2c3c(-c4ccc(C)cc4)n[nH]c3C(=O)N2c2ccc(F)cc2)ccc1O (stereo not drawn),11µM*,?,/,-51%,?,/
CCOc1ccc(C(=O)C(CN2CCOCC2)c2ccccc2)cc1 (stereo not drawn),?,/,15,-81%,28µM*,-11%
NC(N)=N/N=C/c1ccc(OCc2ccccc2)cc1,?,?,7,13µM*,?,-26%
CCOC(=O)Nc1ccc2c(c1)C(=NNC(N)=S)c1ccccc1-2,?,/,2,8.9µM*,?,-11%
COc1cc(N(C)C)c(OC)cc1/C=C/c1ccnc2ccccc12,37%,/,/,-35%,/,/
O=C1C=C(c2c(O)ccc3ccccc23)c2ccccc2C1=O,2.8µM*,/,-24,13µM*,16µM*,-5%
CC(=O)Nc1ccc(NC(=O)c2nc(S(=O)(=O)Cc3cccc(C)c3)ncc2Cl)cc1,?,?,-12,-147%,?,-4%
